Compound activity (PubChem BioAssay)
Only some compounds are listed: those with a hit (about 11% of all), similar ones and a draw of the others.
SW480 rerep: DNA re-replication induction in SW480 cells | SW480 DNA re-replication, Hoechst DNA content imaging, 48 h | Potency, µM (highest dose often 46.1 µM), without a hit: at the top dose re-replication activation, actives largely listed as activators | 1.8% of 340,000 active | AID 624297; also: potency is read from the fitted curve at half-maximal effect; % of control where 0% means no effect; nearly all actives have a fitted effect of over 55% in size
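Quantitative HTS format with DMSO vehicle controls; 48 hr drug incubation at 37 C, then 40 min Hoechst staining and scanning imager measurement at 405 nm excitation.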
IL1B secr inh: inflammasome signaling inhibition, IL-1 beta readout; activity change, % at 57.5 µM; THP-1 LPS/ATP IL-1B secretion, AlphaLISA, 16 h; active compounds read low; AID 743279; 4.7% of 360,000 active; in the data active = activity change below about -50%; inconclusive = mostly about -30% to -49%; also: % is scaled to controls: 0 for no effect and ±100 for the full control effect
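THP-1 cells pretreated 1 hr with compounds (up to 57.5 uM final), then stimulated with LPS (250 ng/mL final) plus ATP (1.25 mM final); secreted IL-1B measured by AlphaLISA after 16 hr, decreased signal indicating inhibition.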
RORg inh: blocks mouse ROR gamma transcriptional activity; P51450; Drosophila S2 Gal4-RORgamma UAS-luciferase reporter, 20 h; Potency, µM (series often up to 53.6 µM), for the others: top-dose activity change, negative = inhibition, hits mostly inhibitors; 5.4% of 310,000 active; also: potency is read from the fitted curve at half-maximal effect; % is scaled to controls: 0 for no effect and ±100 for the full control effect; nearly all actives have a fitted effect of over 60% in size
Target sequence (P51450 whole entry, looked up, the tested form may be a part): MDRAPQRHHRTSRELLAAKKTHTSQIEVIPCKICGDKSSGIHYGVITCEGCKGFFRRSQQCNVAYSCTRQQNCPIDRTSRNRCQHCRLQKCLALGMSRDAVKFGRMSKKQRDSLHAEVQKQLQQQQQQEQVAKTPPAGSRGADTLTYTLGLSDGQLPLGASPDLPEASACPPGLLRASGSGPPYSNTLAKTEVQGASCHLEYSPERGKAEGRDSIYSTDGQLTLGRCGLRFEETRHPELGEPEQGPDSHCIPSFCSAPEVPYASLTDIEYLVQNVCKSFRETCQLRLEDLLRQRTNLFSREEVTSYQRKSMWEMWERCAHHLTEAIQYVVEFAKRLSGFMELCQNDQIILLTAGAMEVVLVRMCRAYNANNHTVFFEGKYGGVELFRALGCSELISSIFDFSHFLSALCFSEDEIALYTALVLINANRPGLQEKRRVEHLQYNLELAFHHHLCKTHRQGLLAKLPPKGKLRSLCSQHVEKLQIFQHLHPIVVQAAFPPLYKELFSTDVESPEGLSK
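Using a luciferase readout, inhibitors were identified by reduced reporter activity in Drosophila cells coexpressing a copper-inducible Gal4–ROR gamma fusion and UAS-driven Photinus luciferase, incubated 20 hr after 700 uM copper sulfate.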
Gal4-VP16 FLuc: Gal4-VP16 reporter inhibition counter-screen; 3.5% of 310,000 active; Drosophila S2 Gal4-VP16 UAS-luciferase, luminescence, 20 h; Potency, µM (top dose mostly 53.6 µM), for inactives: at the highest dose activity, negative = inhibition, hits mostly inhibitors; AID 2546;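 also: Gal4-VP16 expression switched on by copper sulfate through the metallothionein promoter; potency is read from the fitted curve at half-maximal effect; % is scaled to controls: 0 for no effect and ±100 for the full control effect; nearly all actives have a fitted effect of over 50% in size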
MCF10A rerep: inducers of DNA re-replication in MCF 10A breast cells; AID 624296; 2.9% of 350,000 active; MCF 10A DNA re-replication, Hoechst nuclear intensity, 48 h; Potency, µM (highest dose often 46.1 µM), without a hit: at the highest dose activity, positive = re-replication, actives largely listed as activators; also: potency is read from the fitted curve at half-maximal effect; % of control where 0% means no effect; nearly all actives have a fitted effect of over 50% in size
* = called active by the depositor; u = inconclusive; x = no result shown; [ ] = another dose, or the depositor's remark. Unless noted, calls follow the shape of the dose curve; as a rule, active = well fitted curve in the direction sought with a large enough effect; inconclusive = small, poorly fitted or top-dose-only effect, or another doubt; inactive = no such curve, though single readings can be large; an effect the other way counts as inactive or inconclusive.

SMILES | SW480 rerep | IL1B secr inh | RORg inh | Gal4-VP16 FLuc | MCF10A rerep
O=CNc1cc(-c2ccoc2)cn2c(-c3ccc(F)cc3)cnc12 | x | 23.2 | x | x | x
CCN1CCN(C(=O)CN(CC)S(=O)(=O)c2ccc3ccccc3c2)CC1 | 3.3% | 18.7 | -6.5% | -4.6% | 0.7%
COc1ccc(-c2c(-c3ccc(OC)nc3)c3ccccc3n2C)cc1 | u | -4.7 | x | x | 5.17µM*
Nc1ncnc(N)c1NC(=O)c1ccc(OCc2ccccc2)cc1 | x | 30.5 | x | x | x
COc1cc(C(=O)NC(=S)Nc2ccc([N+](=O)[O-])cc2C)cc(OC)c1OC | 17.2% | 15.7 | u | u | 2.4%
[O-][n+]1ccc(C(O)c2ccccc2)cc1 (stereo not given) | u | -1.8 | u | -4.4% | 3.5%
C/C=C/C1=CC(=O)C[C@H](c2ccc(Cl)cc2)C1 | -4.8% | -82.1* | x | x | -1.2%
CN(C)CC(CCC(CN(C)C)C(O)(c1ccccc1)c1ccccc1)C(O)(c1ccccc1)c1ccccc1 (stereo not given) | u | -84.6* | u | u | 20.6µM*
COCC(=O)N1CCC2(CCCN(Cc3ccc(C#N)cc3)C2)CC1 | x | x | 1.6% | -6.3% | x
O=C(O)c1nn(CC(=O)N2CCN(c3ncc(C(F)(F)F)cc3Cl)CC2)c(=O)c2ccccc12 | -5.6% | -6.1 | u | u | 25.8%
O=C(c1cnccn1)N1CCC2(CC1)CN(c1ccccc1)C2 | x | x | -7.5% | 11.2% | x
O=C(C1CC1)N1CCN(Cc2ccccc2)CC1 | -0.9% | 24.4 | x | x | u
C=C[C@@]1(C)CC(=O)[C@]2(O)[C@@]3(C)[C@H](O)CCC(C)(C)[C@@H]3[C@H](O)[C@H](OC(C)=O)[C@@]2(C)O1 | x | x | 2.9% | -4.2% | x
COc1ccccc1N1CCN(C(=O)c2ccc([N+](=O)[O-])s2)CC1 | u | -3.1 | 7.94µM* | -9.0% | -4.6%
COc1cc(OC)cc(C(=O)NNC(=S)NC(=O)c2cccnc2)c1 | -6.2% | -0.3 | 11.2µM* | -22.3% | 1.1%
COc1cccc(C(=O)C2CCCN(CC3=Cc4cc(OC)ccc4OC3)C2)c1 (stereo not given) | u | -89.3* | 31.7% | -4.4% | 29.7%
CC(=O)N1CCCc2cc(S(=O)(=O)N3CCCC(C(=O)N4CCN(c5ccccc5)CC4)C3)ccc21 (stereo not given) | 12.1% | -25.4 | u | u | -11.2%
COc1ccc(NC(=O)c2c(Nc3ccccc3)sc(C(=O)c3ccc(F)cc3)c2N)cc1 | 4.6% | -0.1 | -120.3% | 12.6µM* | 18.1%
CCCCCCCCCCCCCCCCCCOC[C@@H](O)COP(=O)([O-])OCC[N+](C)(C)C | x | x | 24.9% | 1.6% | x
C[C@@H]1CN([C@@H](C)CO)S(=O)(=O)c2ccc(Br)cc2O[C@@H]1CN(C)Cc1cccnc1 | x | -1.5 | x | x | x
Cc1cc(C)c(NC(=O)CNC(=O)COC(=O)/C=C/c2cccs2)c(C)c1 | -1.9% | 16.8 | x | x | 14.1%
CC(C)CC(=O)N(c1nnc(-c2cccnc2)s1)C1CCCC1 | 22.0% | -20.0 | x | x | -10.3%
Cc1ccccc1CC1S/C(=N/N=C/c2ccco2)NC1=O (stereo not given) | x | x | 0.447µM* | 2µM* | x
COc1ccc(N(C)S(=O)(=O)c2cccc(C(=O)Nc3nnc(C4CC4)s3)c2)cc1 | 1.2% | 50.6 | -1.6% | -7.1% | 3.1%
Cc1ccc(S(=O)(=O)Nc2ccccc2N2CCCCC2)cc1 | u | 54.1 | x | x | 16.4µM*
SMILES | SW480 rerep | IL1B secr inh | RORg inh | Gal4-VP16 FLuc | MCF10A rerep
CC(=O)/C(N=Nc1ccc(SC(F)F)cc1)=C(\C)O | 8.2µM* | -10.3 | 32.9% | 1.2% | u
Cc1onc(-c2ccc3c(c2)OCO3)c1-c1ccc2[nH]ccc2c1 | u | -57.5* | 15.1% | -6.0% | u
CC(C)c1ccc(/C=C2\SC(=O)N(CC(=O)NC3CCS(=O)(=O)C3)C2=O)cc1 (stereo not given) | -9.1% | -30.0 | u | 7.08µM* | 1.4%
Nc1nonc1-n1nnc(C(=O)N/N=C/c2ccc(OCc3ccc(F)cc3)cc2)c1COc1ccccc1 | 14.6µM* | -6.3 | 7.08µM* | u | u
FC(F)(F)C(F)(F)C(F)(F)C(F)(F)C(F)(F)C(F)(F)F | -1.3% | x | -0.8% | 2.2% | -5.1%
Cc1ccc(OCCSc2ncccn2)c(C)c1 | -6.6% | -9.7 | 10µM* | u | 13.6%
COc1cccc(CN2CC(C(=O)NCC3CCOCC3)CCC2=O)c1 (stereo not given) | -10.5% | -12.1 | -1.1% | 8.5% | -0.6%
O=C(NCCOc1ccc2ccccc2c1)c1cncc(Br)c1 | -0.5% | 0.0 | 0.4% | 4.7% | -1.2%
N[C@@H](C(=O)O)c1cc(O)ccc1Cl | x | x | 1.3% | 0.7% | x
CC(NC(=O)/C(C#N)=C/c1ccc(N2CCOCC2)cc1)c1ccccc1 (stereo not given) | u | u | 2.0% | u | 20.6µM*
COc1ccc(N2CCN(C(=O)c3ccc(CS(=O)c4cccc(C)c4)o3)CC2)cc1 (stereo not given) | 5.8µM* | -0.9 | 2.0% | 6.9% | u
CC(C)CCN1CCc2nc(COc3ccccc3)c3c(c2C1)COC(C)C3 (stereo not given) | x | x | 0.6%[10 µM] | 0.4%[10 µM] | x
CC1(C)CCC(=O)c2ccccc21 | 6.0% | 5.1 | x | x | 2.2%
O=C(NCC1CCCO1)c1cc2c([nH]c3ccccc32)c(-c2cccc(Cl)c2)n1 (stereo not given) | 20.6µM* | -65.4* | u | -12.7% | u
Cc1cccc(OCCNC(=O)c2ccc(Cl)c(S(=O)(=O)NCc3cccnc3)c2)c1 | u | 104.4 | x | x | 5.8µM*
CC(C)(C)OC(=O)N/N=C/c1cc(N=Nc2ccccc2)ccc1O | -3.5% | -10.8 | 3.98µM* | 5.62µM* | u
Cc1ccc(S(=O)(=O)Nc2ccccc2NS(=O)(=O)c2ccc(C)cc2)cc1 | x | 28.1 | x | x | x
Nc1c(C(=O)C2CC2)sc2nc3c(cc12)CCC3 | u | 70.8 | 34.3% | u | 14.6µM*
CN1CCN(c2ncnc3c2ncn3[C@H]2CN(Cc3cccnc3)C[C@@H](CO)O2)CC1 | x | 4.5 | x | x | x
COc1cc(NC(=O)c2ccccc2)c(OC)cc1NC(=O)CN1CCCCC1 | -1.3%[9.22 µM] | u | -28.9% | -0.9% | 0.0%
Cc1ccc2nc(NC(=O)c3ccc(-c4nc5ccccc5s4)s3)sc2c1 | -9.4% | 44.6 | 7.94µM* | 5.8% | 8.0%
C/C(=N\N1C(=O)c2ccccc2NC1c1ccco1)c1ccccc1O (stereo not given) | u | 69.5 | 0.355µM* | 2.24µM* | 4.11µM*
CCCCC/C=C\C/C=C\C/C=C\CCCCC(=O)NC(C)C(=O)O (stereo not given) | x | x | 1.4% | -2.8% | x
COc1cc(/C=C2\CCc3ccccc3C2=O)cc(OC)c1OC | u | -101.2* | 21.1% | u | u
COc1ccccc1NC(=O)Cc1csc(NC(=S)Nc2ccc(C)cc2)n1 | 20.6µM* | 6.1 | 0.891µM* | 2.82µM* | u
CCCC1(C(=O)OC)C=C2C(=C(c3ccccc3)C(=O)C2C)CN1 (stereo not given) | x | x | -3.4% | -12.3% | x
COc1ccc(/C=C2\N=C(c3ccccc3Cl)NC2=O)cc1 | 10.3µM* | u | 7.6% | 2.4% | 13µM*
O=C(Nc1cccc(S(=O)(=O)C(F)(F)F)c1)[C@H]1C[C@H](O)[C@@H](CO)O1 | x | 6.7 | x | x | x
COc1cc2c(cc1OC)C(C)N(C(=O)[C@@H](NC(=O)c1ccccc1)C(C)C)CC2 (stereo not given in full) | 6.0% | -51.8* | -20.4% | -0.3% | 13.5%
